Test results from PubChem BioAssay (NCATS).
Inconclusive results are not listed. Entries that show only a call come without a potency. A number with no mark means an inactive call. Active and inactive are the calls of the source. Calls follow the shape of the dose curve; as a rule, active = well fitted curve in the direction sought with a large enough effect; inconclusive = small, poorly fitted or top-dose-only effect, or another doubt; inactive = no such curve, though single readings can be large; an effect the other way counts as inactive or inconclusive.

Experiments:
[1] = target: Rap guanine nucleotide exchange factor 3 (Homo sapiens) (UniProt O95398); test: Confirmatory qHTS for antagonist of cAMP-regulated guanine nucleotide exchange factor 3 (EPAC1) (AID 1645880); also: nearly all actives have a fitted effect of over 55% in size; also: potency is read from the fitted curve at half-maximal effect
In short: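 Released BODIPY-GDP fluoresces less than Rap1-bound BODIPY-GDP; the signal is followed at 480/540 nm at 5-min intervals over 30 min, after 5 min at room temperature. Reactions contain 100 nM EPAC1, 250 nM RAP1B-BODIPY-GDP and 50 uM GDP; results are normalized to ATA and DMSO.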

[2] = target: Rap guanine nucleotide exchange factor 3 (Homo sapiens) (UniProt O95398); test: Confirmatory qHTS for agonist of cAMP-regulated guanine nucleotide exchange factor 3 (EPAC1) (AID 1645881);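 also: EPAC1 catalysed release of BODIPY-GDP from Rap1B seen as fluorescence loss; nearly all actives have a fitted effect of over 75% in size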
[3] = target: Rap guanine nucleotide exchange factor 4 (Homo sapiens) (UniProt Q8WZA2); test: Confirmatory qHTS for agonist of cAMP-regulated guanine nucleotide exchange factor 4 (EPAC2) (AID 1645884);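 also: nucleotide exchange releases bodipy-GDP from Rap1 and this lowers its fluorescence; nearly all actives have a fitted effect of over 65% in size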
[4] = target: Rap guanine nucleotide exchange factor 4 (Homo sapiens) (UniProt Q8WZA2); test: Confirmatory qHTS for antagonist of cAMP-regulated guanine nucleotide exchange factor 4 (EPAC2) (AID 1645885); also: nearly all actives have a fitted effect of over 25% in size; also: potency is read from the fitted curve at half-maximal effect
[5] = target: Rap guanine nucleotide exchange factor 3 (Homo sapiens) (UniProt O95398); test: Counterscreen qHTS for antagonist of cAMP-regulated guanine nucleotide exchange factor 3 (EPAC1) (AID 1645888); also: potency is read from the fitted curve at half-maximal effect
In short: (§1)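 Rap1B–BODIPY-GDP (250 nM) with 50 uM GDP; compounds pin-transferred to 9.74 nM–152 uM final (activator) or from 7.32 nM upwards (inhibitor). Fluorescence Ex/Em 480/540 nm read at 5 and 30 min, then after adding cAMP or buffer, at room temperature.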

[6] = target: Rap guanine nucleotide exchange factor 3 (Homo sapiens) (UniProt O95398); test: Counterscreen qHTS for agonist of cAMP-regulated guanine nucleotide exchange factor 3 (EPAC1) (AID 1645889); also: nearly all actives have a fitted effect of over 40% in size
In short: as §1

Rap guanine nucleotide exchange factor 3 (Homo sapiens), sequence (O95398 whole entry, looked up): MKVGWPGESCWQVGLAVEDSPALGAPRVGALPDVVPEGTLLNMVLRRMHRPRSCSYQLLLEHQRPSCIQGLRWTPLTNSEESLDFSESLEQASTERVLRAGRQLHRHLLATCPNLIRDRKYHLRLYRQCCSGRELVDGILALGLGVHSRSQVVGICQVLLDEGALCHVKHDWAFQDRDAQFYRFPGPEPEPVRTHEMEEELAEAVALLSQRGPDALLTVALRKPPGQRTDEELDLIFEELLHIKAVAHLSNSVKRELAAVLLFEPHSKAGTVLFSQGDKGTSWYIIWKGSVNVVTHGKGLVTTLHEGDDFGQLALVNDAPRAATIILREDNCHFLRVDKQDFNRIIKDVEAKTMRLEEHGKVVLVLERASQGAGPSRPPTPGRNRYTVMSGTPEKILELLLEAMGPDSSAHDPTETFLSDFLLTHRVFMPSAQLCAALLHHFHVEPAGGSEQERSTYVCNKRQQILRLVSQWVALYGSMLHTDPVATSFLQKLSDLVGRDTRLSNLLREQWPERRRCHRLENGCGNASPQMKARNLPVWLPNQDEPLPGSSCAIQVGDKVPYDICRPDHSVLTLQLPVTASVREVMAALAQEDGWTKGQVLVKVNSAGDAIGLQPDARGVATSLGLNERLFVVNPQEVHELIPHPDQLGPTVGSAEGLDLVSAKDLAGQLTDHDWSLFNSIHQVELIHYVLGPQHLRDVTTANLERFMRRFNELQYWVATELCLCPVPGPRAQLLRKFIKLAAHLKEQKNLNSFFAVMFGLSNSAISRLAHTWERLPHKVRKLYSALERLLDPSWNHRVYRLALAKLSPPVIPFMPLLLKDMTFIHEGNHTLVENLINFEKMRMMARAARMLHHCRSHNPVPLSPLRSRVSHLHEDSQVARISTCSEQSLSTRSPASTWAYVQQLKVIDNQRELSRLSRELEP
Rap guanine nucleotide exchange factor 4 (Homo sapiens), sequence (Q8WZA2 whole entry, looked up): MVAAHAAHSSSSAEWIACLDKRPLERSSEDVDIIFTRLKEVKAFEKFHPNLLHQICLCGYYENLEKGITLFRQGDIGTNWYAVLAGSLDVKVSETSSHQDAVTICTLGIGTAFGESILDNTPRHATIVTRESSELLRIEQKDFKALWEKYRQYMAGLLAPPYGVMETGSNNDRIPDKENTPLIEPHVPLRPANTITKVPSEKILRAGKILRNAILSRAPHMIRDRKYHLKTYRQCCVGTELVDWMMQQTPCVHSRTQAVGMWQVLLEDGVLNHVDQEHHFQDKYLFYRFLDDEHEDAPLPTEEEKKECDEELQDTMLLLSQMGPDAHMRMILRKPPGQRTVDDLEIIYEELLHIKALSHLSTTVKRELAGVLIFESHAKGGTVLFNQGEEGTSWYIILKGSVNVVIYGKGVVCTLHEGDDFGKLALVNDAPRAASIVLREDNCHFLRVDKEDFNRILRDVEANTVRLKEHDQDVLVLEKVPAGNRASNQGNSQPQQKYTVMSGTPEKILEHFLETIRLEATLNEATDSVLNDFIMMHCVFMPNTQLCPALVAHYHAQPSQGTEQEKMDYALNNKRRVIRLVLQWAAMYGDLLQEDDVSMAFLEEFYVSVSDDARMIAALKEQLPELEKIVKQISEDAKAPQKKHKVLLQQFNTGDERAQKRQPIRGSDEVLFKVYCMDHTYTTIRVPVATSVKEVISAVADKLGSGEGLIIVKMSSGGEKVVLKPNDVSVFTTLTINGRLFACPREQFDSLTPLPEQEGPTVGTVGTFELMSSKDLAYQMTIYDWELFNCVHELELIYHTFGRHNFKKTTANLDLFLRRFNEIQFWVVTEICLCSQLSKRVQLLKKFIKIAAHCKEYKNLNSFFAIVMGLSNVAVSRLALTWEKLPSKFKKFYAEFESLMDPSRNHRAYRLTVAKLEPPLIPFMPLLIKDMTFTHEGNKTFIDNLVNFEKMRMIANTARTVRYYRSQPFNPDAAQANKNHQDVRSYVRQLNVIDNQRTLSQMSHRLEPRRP

For `Cn1c(N)c(C(=O)COC(=O)COc2ccccc2C#N)c(=O)n(C)c1=O`, the Potency [1] was “inactive”, the Potency [2] was “inactive” and the activation [3] was 1.14% [at 17.1 µM, percent relative to cAMP agonist control]. For the same compound, the Potency [4] was “inactive”, the activity change, negative = inhibition [5] was 3.67% [at 30.8 µM] and the activation [6] was 3.75% [at 30.8 µM].
`O=C(Nc1cccc(C(F)(F)F)c1)c1cccc(NS(=O)(=O)c2ccc(O)c(C(=O)O)c2)c1` was tested, and the Potency [1] was 60.1 µM (active), the Potency [2] was “inactive” and the Potency [3] was “inactive”. For the same compound, the Potency [4] was “inactive”, the Potency [5] was “inactive” and the Potency [6] was “inactive”.
In the case of `CC(C)(C)c1ccc(CC(=O)N2CCC2(C)C(=O)NS(=O)(=O)c2ccccc2)cc1` (stereo not given), the Potency [1] was “inactive”, the Potency [2] was “inactive” and the activation [3] was 0.17% [at 17.1 µM, percent relative to cAMP agonist control]. For the same compound, the Potency [4] was “inactive”, the activity change, negative = inhibition [5] was -2% [at 30.8 µM] and the activation [6] was 19.6% [at 30.8 µM].
`O=C(OC1CCOC1=O)c1ccc(-c2nc3ccccc3s2)s1` (stereo not given) was tested, and the Potency [1] was “inactive”, the Potency [2] was “inactive” and the Potency [3] was “inactive”. For the same compound, the outcome [4] was “inactive [at 12.7 µM]”, the Potency [5] was “inactive” and the Potency [6] was “inactive”.
For `CC(C)c1c(Cl)c(O)c(-c2ccccc2)c(=O)n1-c1ccc(F)cc1`, the Potency [1] was 19 µM (active), the Potency [2] was “inactive” and the Potency [3] was “inactive”. The Potency [4] was “inactive”, the Potency [5] was “inactive” and the Potency [6] was “inactive”.
For `Cc1ccccc1C(=O)/C(C#N)=N/Nc1c(C)n(C)n(-c2ccccc2)c1=O`, the Potency [1] was 42.6 µM (active), the Potency [2] was “inactive” and the Potency [3] was “inactive”. The Potency [4] was 67.5 µM (active), the Potency [5] was 79.4 µM (active) and the Potency [6] was “inactive”.
With `O=C(O)CN1C(=O)/C(=C\c2cccc(OCc3ccccc3F)c2)SC1=S` the Potency [1] was 42.6 µM (active), the Potency [2] was “inactive” and the Potency [3] was “inactive”. For the same compound, the Potency [4] was 84.9 µM (active), the Potency [5] was “inactive” and the Potency [6] was “inactive”.
`O=c1ccc(-c2ccccc2)nn1Cc1c(F)cccc1Cl` was tested, and the Potency [1] was “inactive”, the Potency [2] was “inactive” and the Potency [3] was “inactive”. For the same compound, the Potency [4] was “inactive”, the Potency [5] was “inactive” and the Potency [6] was “inactive”.
In the case of `O=C(N/N=C/c1cn(-c2ccccc2)nc1-c1cccnc1)c1ccccc1`, the Potency [1] was “inactive”, the Potency [2] was “inactive” and the activation [3] was 6.58% [at 17.1 µM, percent relative to cAMP agonist control]. The Potency [4] was “inactive”, the activity change, negative = inhibition [5] was -17.7% [at 30.8 µM] and the activation [6] was 18.8% [at 30.8 µM].
With `CC(=O)NC(CCS(C)(=O)=O)C(=O)Nc1cccc(C)c1C` (stereo not given) the Potency [1] was “inactive”, the Potency [2] was “inactive” and the Potency [3] was “inactive”. For the same compound, the Potency [4] was “inactive”, the Potency [5] was “inactive” and the Potency [6] was “inactive”.
For `CCOc1ccc(NC(=O)CN(C)C(=O)c2cc3c(s2)CCC3)cc1OCC`, the Potency [1] was 37.9 µM (active), the Potency [2] was “inactive” and the Potency [3] was “inactive”. For the same compound, the Potency [4] was “inactive”, the Potency [5] was “inactive” and the Potency [6] was “inactive”.
`Cc1ccc(-c2csc(NC(=O)c3ccc(Br)cc3)c2C(=O)O)cc1` was tested, and the Potency [1] was 33.8 µM (active), the Potency [2] was “inactive” and the Potency [3] was “inactive”. The Potency [4] was “inactive”, the Potency [5] was “inactive” and the Potency [6] was “inactive”.
In the case of `CC(OC(=O)c1nn(C)c(=O)c2ccccc12)C(=O)NC1CCCCC1C` (stereo not given), the Potency [1] was “inactive”, the Potency [2] was “inactive” and the Potency [3] was “inactive”. For the same compound, the Potency [4] was “inactive”, the Potency [5] was “inactive” and the Potency [6] was “inactive”.
`Cn1c(Cc2cccs2)nnc1SCc1nc2ccccc2[nH]1` was tested, and the Potency [1] was “inactive”, the Potency [2] was “inactive” and the activation [3] was 2.48% [at 17.1 µM, percent relative to cAMP agonist control]. For the same compound, the Potency [4] was “inactive”, the activity change, negative = inhibition [5] was -1.2% [at 30.8 µM] and the activation [6] was 30.7% [at 30.8 µM].
`CC(NC(=O)c1cc(S(=O)(=O)N2CCOCC2)ccc1N1CCCC1)c1ccc(Cl)c(Cl)c1` (stereo not given) was tested, and the Potency [1] was “inactive”, the Potency [2] was “inactive” and the Potency [3] was “inactive”. For the same compound, the Potency [4] was “inactive”, the Potency [5] was “inactive” and the Potency [6] was “inactive”.
In the case of `CC1=NN(c2nc(-c3ccc(Cl)cc3)cs2)C(=O)C1`, the Potency [1] was 25.1 µM (active), the Potency [2] was “inactive” and the activation [3] was 4.56% [at 17.1 µM, percent relative to cAMP agonist control]. The Potency [4] was “inactive”, the activity change, negative = inhibition [5] was -0.482% [at 30.8 µM] and the activation [6] was 11% [at 30.8 µM].
With `CCOC(=O)c1oc2ccccc2c1CN1CCN(C(=O)c2ccccc2)CC1` the Potency [1] was “inactive”, the Potency [2] was “inactive” and the Potency [3] was “inactive”. The Potency [4] was “inactive”, the Potency [5] was “inactive” and the Potency [6] was “inactive”.
`COc1ccccc1NC(=O)COC(=O)c1ccc([N+](=O)[O-])s1` was tested, and the Potency [1] was 21.3 µM (active), the Potency [2] was “inactive” and the Potency [3] was “inactive”. For the same compound, the Potency [4] was “inactive”, the Potency [5] was “inactive” and the Potency [6] was “inactive”.
For `O=[N+]([O-])c1cc([N+](=O)[O-])c2oc(-c3ccccc3)c(Br)c2c1O`, the Potency [1] was 2.69 µM (active), the Potency [2] was “inactive” and the Potency [3] was “inactive”. For the same compound, the Potency [4] was 3.01 µM (active), the Potency [5] was “inactive” and the Potency [6] was “inactive”.
For `COC(=O)c1sc(-c2ccc(C(C)(C)C)cc2)cc1NC(=O)c1ccccc1C(=O)O`, the Potency [1] was 50.1 µM (active), the Potency [2] was “inactive” and the activation [3] was 5.26% [at 17.1 µM, percent relative to cAMP agonist control]. For the same compound, the Potency [4] was “inactive”, the activity change, negative = inhibition [5] was -19.7% [at 30.8 µM] and the activation [6] was 9.25% [at 30.8 µM].
